Results published in PubChem BioAssay (NCI).
The panel holds about 83,000 compounds, 20% with a hit somewhere; the sample as a whole holds those more often.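 For each line, cells grew in 96-well plates with the test compound present at a single concentration for 48 hours.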 A number with no mark means an inactive call. The source made the active and inactive calls. Rule for the calls: active = growth percent below 10; inactive = the rest.

Key:
Assay in all cases: NCI-60 one-dose screen, 48 h (100 = growth as untreated, 0 = no growth, -100 = all killed)
Details in all cases: 10 µM unless noted
HCT-15 colon = test system: HCT-15 colon
HT29 colon = test system: HT29 colon
SNB-75 CNS = test system: SNB-75 CNS
SNB-19 CNS = test system: SNB-19 CNS
U251 CNS = test system: U251 CNS
PC-3 prostate = test system: PC-3 prostate
UACC-62 melanoma = test system: UACC-62 melanoma
SK-MEL-28 melanoma = test system: SK-MEL-28 melanoma
SK-MEL-2 melanoma = test system: SK-MEL-2 melanoma
EKVX NSCLC = test system: EKVX NSCLC
SN12C renal = test system: SN12C renal
UO-31 renal = test system: UO-31 renal
TK-10 renal = test system: TK-10 renal
ACHN renal = test system: ACHN renal
CAKI-1 renal = test system: CAKI-1 renal
A498 renal = test system: A498 renal
CCRF-CEM leukemia = test system: CCRF-CEM leukemia
MOLT-4 leukemia = test system: MOLT-4 leukemia
LOX IMVI melanoma = test system: LOX IMVI melanoma

Compound | growth (HCT-15 colon) | growth (HT29 colon) | growth (SNB-75 CNS) | growth (SNB-19 CNS) | growth (U251 CNS) | growth (PC-3 prostate) | growth (UACC-62 melanoma) | growth (SK-MEL-28 melanoma) | growth (SK-MEL-2 melanoma) | growth (EKVX NSCLC) | growth (SN12C renal) | growth (UO-31 renal) | growth (TK-10 renal) | growth (ACHN renal) | growth (CAKI-1 renal) | growth (A498 renal) | growth (CCRF-CEM leukemia) | growth (MOLT-4 leukemia) | growth (LOX IMVI melanoma)
COC[C@H](C)n1c(C2CCOCC2)nc2cnc3cc(-c4c(C)noc4C)c(OC)cc3c21 | 34.6% | 23.4% | 31.2% | 64.8% | 54.1% | 44.8% | 31.7% | 59% | 76.6% | 59.7% | 76.1% | 19.5% | 29.4% | 43.7% | 16.2% | 5.12% (active) | 61.4% | 42.2% | 
Nc1nc2ncc(CCNc3ccc(C(=O)O)cc3)nc2c(=O)[nH]1 | 102% | 97.5% | 110% | 111% | 109% | 92.4% | 111% | 118% | 96.3% |  | 106% | 86.6% | 103% | 110% | 98.3% | 120% | 87.9% | 75.5% | 102%
O=C(COc1ccc(-c2nc3cc(Cl)c(Cl)cc3[nH]2)cc1)N=Nc1c(O)[nH]c2ccccc12 | 79.4% | 4.49% (active) | -73.8% (active) | -35.9% (active) | -86.3% (active) | -50.6% (active) | 1.75% (active) | -49.1% (active) | 14.6% |  | -27.1% (active) | 99.7% | 22.8% | 25.6% | 38.5% | -1.56% (active) | 16.1% | 27% | 
COc1cc(-c2nc3ccccc3[nH]2)ccc1OCC(=O)N=Nc1c(O)[nH]c2ccc(Cl)cc12 | 77.4% | -59% (active) | -88.4% (active) | -93.1% (active) | -95% (active) | -73% (active) | -64.3% (active) | -65.4% (active) | -47.4% (active) |  | -73.4% (active) |  | -7.25% (active) | 31.4% | -66.4% (active) | 81.8% | -46.7% (active) | -45.1% (active) | -97.1% (active)
COc1cc(-c2nc3ccccc3[nH]2)ccc1OCc1nnc(-c2ccc(CC(C)C)cc2)o1 | 76.5% | 75.2% | 94.3% | 91.8% | 69.5% | 86% | 92.7% | 93.5% | 101% |  | 89.9% | 64.9% | 115% | 101% | 96.3% | 64% | 84.9% | 78.8% | 103%
CNC(=O)c1cc(Oc2ccc(NC(=O)Nc3ccc(Cl)c(SC)c3)c(F)c2)ccn1 | 50% | 30% | 71% | 75% | 56% | 34.2% | 28% | 56.7% | 21.6% | 32.4% |  | 42.6% | 55.3% |  |  | 41.3% | 40.7% | 22.8% | 37.7%
O=C1C=C(OCC=C(Cl)Cl)C(=O)c2ccccc21 | 64.2% | 82.4% | 50.6% | 98.7% | 75.7% | 80.9% | 87% | 104% | 69.8% | 93.3% | 84.5% | 59% | 122% | 64% | 93.4% | 97.7% | 28.7% | 71% | 
OCc1ccc(N2CCc3cccc(F)c3C2)cc1Cl | 88.9% [0.1 µM] | 16.2% [0.1 µM] | 108% [0.1 µM] | 85.2% [0.1 µM] | 53.5% [0.1 µM] | 89.1% [0.1 µM] | -11.2% [0.1 µM] (active) | 113% [0.1 µM] | 91.1% [0.1 µM] |  | 92.9% [0.1 µM] | 91.6% [0.1 µM] | -0.0842% [0.1 µM] (active) | 108% [0.1 µM] | 63.5% [0.1 µM] | -16.3% [0.1 µM] (active) | 96% [0.1 µM] | 100% [0.1 µM] | 105% [0.1 µM]
O=C(CCl)Oc1ccc(-c2ccccc2)c(Br)c1 | 110% | 109% | 95.6% | 107% | 102% | 97.2% | 99.6% | 107% | 104% | 115% | 109% | 92.8% | 105% | 108% | 98.5% | 95% | 118% | 105% | 
CS(=O)(=O)c1ccc(-n2nc(-c3ccc(Br)cc3)c3ccccc3c2=O)cc1 | 93.4% | 101% | 70.5% | 92.5% | 97.1% | 89.3% | 97% | 113% | 107% |  | 102% | 67.9% | 105% | 95.9% | 98.7% | 81.3% | 97.1% | 94% | 
CCOC(=O)c1c(C)oc2ncnc(N3CCN(C(=S)Nc4ccccc4)CC3)c12 | 90.6% | 102% | 80.5% | 96.5% | 89.7% | 91.8% | 87.2% | 107% | 95.3% |  | 92.7% | 75.1% | 100% | 92% | 79.6% |  | 92.3% | 91.3% | 90.7%
O=C1c2cc3c(cc2-c2c1c1ccc(F)cc1c(=O)n2C[C@H](O)[C@@H](O)[C@H](O)CO)OCO3 | 5.37% (active) | -2.72% (active) | -38.4% (active) | 4.38% (active) | -19.1% (active) | 7.25% (active) | -55.5% (active) | -37.6% (active) | -27.2% (active) | 13% | 4.69% (active) | -21.3% (active) | -0.938% (active) | -42.9% (active) |  | -78.8% (active) | 5.88% (active) | -6.28% (active) | 
CCc1nnc(CNc2ccc(Cl)cc2)o1 | 100% | 95.1% | 82.7% | 106% | 98.2% | 95.1% | 93.7% | 100% | 90.6% | 91.3% | 95.8% | 73.7% | 114% |  | 89.9% | 106% | 114% | 89.7% | 
O=CNc1ccc2c(c1)Cc1cccc(NC=O)c1-2 | 91.8% | 96.2% | 90.7% | 102% | 95.1% | 95.2% | 72.1% | 112% | 106% |  | 95.8% | 78.8% | 98.7% | 85.8% |  | 105% | 107% | 75% | 90.5%
Cc1c(/C=C/[N+](=O)[O-])ccc2c1[nH]c1ccccc12 | 81.3% | 96.5% | 107% | 100% | 73.7% | 95.5% | 81% | 113% | 93.5% | 98.6% | 99.7% | 94.3% | 93.2% | 111% | 102% | 83.6% | 87% | 94.9% | 
O=c1cc(CSc2nnc(-c3ccc(F)cc3)o2)c2ccc3ccccc3c2o1 | 98.4% | 95% | 98.3% | 101% | 102% | 92.5% | 93.5% | 110% | 87% |  |  | 77.7% | 102% | 96.7% |  | 94.6% | 112% | 95.9% | 87.7%
C=C(C)C1CC(O)C2(C)CCCC3C2C1CC(C)C3(C)CC/C(C)=C/C(O)C1CCC(=O)c2c(OC)cc(OC)cc21 (stereo not given) | 30.7% | 46.6% | 38.3% | 56.5% | 35.9% | 20.9% | 36.5% | 49.6% | 65.8% |  | 59.2% | 47.6% | 55.6% | 41.1% | 48.5% | 9.01% (active) | 25.7% | 21.7% | 22.5%
